Screening results: PubChem, The Scripps Research Institute Molecular Screening Center
SF1 inhibitor: inhibitors of human nuclear receptor SF-1 | Q13285 | CHO-K1 Gal4-SF-1 LBD luciferase reporter | inhibition, % at 10 µM | 65,000 tested, 0.55% active;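 active = inhibition above the mean inhibition of all tested compounds plus 3 SD, cut at about 48% in these data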;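 also: 0% = SF-1 transfected cells with DMSO and 100% = mock-transfected cells lacking SF-1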
* marks the source's active call; other numbers are inactive results. The entries come from a sample that favours hits as a whole.

SMILES	SF1 inhibitor
C=CCN1C(=O)CSc2ccc(C(=O)N3CCC4(CC3)OCCO4)cc21	12
Cc1c2cnn(CC(=O)N3CCC4(CC3)OCCO4)c(=O)c2c(C)n1Cc1ccccc1F	1
COc1ccccc1-n1c(-c2ccoc2)nc2ccccc2c1=O	4
CCN(CC)CCN=Cc1c(O)n(CCC2=CCCCC2)c(=O)[nH]c1=O	11
CC12CCCCC1=[N+]([O-])CN2O (stereo unspecified)	-8
COc1cc2nc(CN3CC=C(c4ccccc4)CC3)[nH]c(=O)c2cc1OC	88*
CCn1nc(-c2cccs2)nc2c(=O)n(C)c(=O)nc1-2	96*
Cc1cnn(C2CCN(C)CC2)c1N	-12
CC1(C)CN=C(Nc2nc3ccccc3s2)S1	-70
C=C1N2CCC(CC2)C1(O)c1ccccc1C (stereo unspecified)	-1
